From PubChem BioAssay
ST2 inh: inhibitors of human ST2 (IL1RL1) binding to IL-33, primary screen, biochemical, AlphaLISA. Interleukin-1 receptor-like 1 (Homo sapiens), Q01638. inhibition, % for hits at 17 µM. AID 1259354, 2018. AlphaLISA ST2-Fc/biotin-IL-33 interaction, 1 h. 2.3% of 78,000 active; in the data active means inhibition above about 30%
Target sequence (Q01638 whole entry, looked up): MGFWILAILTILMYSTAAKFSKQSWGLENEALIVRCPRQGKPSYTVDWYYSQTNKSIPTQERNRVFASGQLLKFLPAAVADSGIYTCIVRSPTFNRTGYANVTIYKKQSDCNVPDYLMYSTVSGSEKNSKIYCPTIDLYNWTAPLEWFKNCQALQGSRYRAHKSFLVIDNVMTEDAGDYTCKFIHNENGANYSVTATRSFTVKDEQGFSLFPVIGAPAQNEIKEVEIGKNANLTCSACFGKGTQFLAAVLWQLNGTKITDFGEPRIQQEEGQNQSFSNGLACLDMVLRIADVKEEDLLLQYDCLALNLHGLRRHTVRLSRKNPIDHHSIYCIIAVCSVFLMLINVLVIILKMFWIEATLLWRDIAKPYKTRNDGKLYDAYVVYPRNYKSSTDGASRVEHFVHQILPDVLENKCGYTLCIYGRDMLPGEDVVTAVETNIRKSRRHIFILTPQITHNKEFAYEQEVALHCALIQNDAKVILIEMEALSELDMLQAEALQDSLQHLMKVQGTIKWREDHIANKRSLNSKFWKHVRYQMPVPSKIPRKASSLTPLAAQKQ
* marks the source's active call; other numbers are inactive results; i = inactive. Only a selection was taken, and hits are over-represented in it overall.

SMILES	ST2 inh
COc1ccc(C2=C/C(=C\c3ccc(C)o3)C(=O)O2)cc1	i
Cc1ccccc1NC1=CC(=O)CC(C)(C)C1	i
C[C@H]1[C@@H]2[C@H]3OC(=O)[C@@H](C)[C@@H]3CC[C@@]2(C)CC[C@@H]1NC(=O)C1CC1	i
CCCCOc1ccc(CNC(=O)CN2C(=O)c3cccnc3Sc3ccccc32)cc1	i
NS(=O)(=O)c1ccsc1C(=O)N1C[C@@H]2C3CCC(CC3)[C@@H]2C1	i
O=C1Nc2ccc(Br)cc2/C1=C/c1ccsc1	39.0%*
Cc1ccc([C@]2(O)NC([S-])=C(C#N)[C@H](c3ccc(F)cc3)[C@H]2[n+]2ccccc2)cc1	i
Cc1ccc2ccc(C(Nc3ccccn3)c3cccnc3)c(O)c2n1 (stereo not drawn)	i
CCOCCOC(=O)C1=C(C)NC2=C(C(=O)C(C(=O)OC)C(C)C2)C1c1ccc(F)cc1 (stereo not drawn)	i
CC1=C(C(=O)Nc2ccccn2)C(c2cccc(Cl)c2Cl)C2=C(CC(C)(C)CC2=O)N1 (stereo not drawn)	i
CC(c1ccccn1)N(C)Cc1cc(C(C)(C)C)n[nH]1 (stereo not drawn)	i
COc1ccccc1N=C1C(=O)Nc2ccccc21	i
CC(c1nnc(SCC(=O)O)n1-c1ccccc1)n1ccnc1 (stereo not drawn)	31.0%*
CC(C)CNC(=O)c1cc(CC(C)C)on1	i
Cn1c(=O)cc2c3c(c(N4CCCCC4)ccc31)C(=O)c1ccccc1-2	44.0%*
CCOC(=O)C1C(=O)C=C(c2ccc(OC)c(OC)c2)CC1c1ccccc1OC (stereo not drawn)	i
Clc1ccccc1CNc1ncnc2sc3c(c12)CCCC3	i
Cc1cnccc1CN(C)Cc1cccc(C(C)(C)C)c1O	i
Oc1ccccc1CN1C[C@H](O)C[C@H]1c1nc(-c2ccc3c(c2)OCO3)no1	i
N#Cc1ccccc1N=Cc1ccc(Br)c([N+](=O)[O-])c1	30.0%*
COc1cc(C=O)ccc1OCCCOc1ccc([N+](=O)[O-])cc1	i
COc1ccccc1N1CCN(C(=O)c2cc3c(=O)n4ccccc4nc3n2C)CC1	i
Cc1ccc(-n2cccc2)cc1[N+](=O)[O-]	31.0%*
Nc1cccc(C(=O)Nc2ccccc2Cl)c1	i
O=S(=O)(NCc1cccnc1)c1cccs1	i
SMILES	ST2 inh
CNC(=O)c1cc2c(=O)n3ccccc3nc2n(C(C)C)c1=N	i
Cc1cc(/C=C2\NC(=O)N(Cc3ccc(Cl)cc3)C2=O)c(C)n1-c1ccc(C#N)cc1	i
COc1ccc(/C=C(\C#N)c2nc3ccccc3[nH]2)c(OC)c1	i
CC(=O)c1cccc(N2CN=c3s/c(=C\c4cccnc4)c(=O)n3C2)c1	i
O=C(Nc1ccccc1Br)C1CC(=O)N(c2ccc(Br)cc2)C1 (stereo not drawn)	i
N#C/C(=C\c1cccc(F)c1)c1nc2ccccc2[nH]1	i
Nc1nc2ccc(Oc3ccc4nc(N)sc4c3)cc2s1	i
Cc1ccc(N2C(=O)CSC2c2ccc(Br)cc2)cc1F (stereo not drawn)	i
O=[N+]([O-])c1ccc(N2CCOCC2)cc1Sc1nnnn1-c1ccccc1	i
CCC(C)OC(=O)C1=C(C)NC2=C(C(=O)C(C(=O)OC)C(C)C2)C1c1ccc(Cl)cc1 (stereo not drawn)	i
Cc1ccc(N=Cc2nc(-c3ccccc3)oc2O)cc1Cl	i
O=[N+]([O-])c1ccc(Nc2c[nH]c3ccccc23)cc1	42.0%*
Nc1nonc1-c1noc(COc2cccc(Cl)c2Cl)n1	i
Cc1ccc(C2C(=C(O)c3ccc(S(=O)(=O)N(C)C)cc3)C(=O)C(=O)N2CCN(C)C)cc1 (stereo not drawn)	i
O=C(CN1C(=O)C(=O)c2ccccc21)c1ccccc1	i
N#Cc1ccc(Br)cc1/C=C/C(=O)O	80.0%*
COc1ccc(CNC(=O)c2cc(-c3ccc4c(c3)OCO4)on2)cc1	i
Cc1cccn2c(=O)c3cc(C(=O)N4CCN(Cc5ccccc5)CC4)n(C)c3nc12	i
COc1ccc(Nc2nc(-c3cccc([N+](=O)[O-])c3)cs2)cc1	38.0%*
COc1ccc(C=Nc2ccc3[nH]c(=O)[nH]c3c2)cc1OC	i
CC(=O)N(CN1C(=O)CCC1=O)c1cccc(Cl)c1	i
O=C(O[C@@H]1Cc2c(O)cc(O)cc2O[C@@H]1c1cc(O)c(O)c(O)c1)c1cc(O)c(O)c(O)c1	31.0%*
Cc1cc(-c2c(-c3ccccc3)ncn2Cc2ccc(CO)cc2)n[nH]1	i
